# Only a selection was taken, and hits are over-represented in it overall.
# BoNT-A LC inh2: BoNT/A light chain protease inhibitors, primary screen, biochemical, flow cytometry, MLPCN library; Botulinum neurotoxin type A light chain protease (Clostridium botulinum A str. ATCC 3502); multiplex microsphere protease substrate cleavage; inhibition, % at 10 µM; actives 0.17% (n = 360,000); AID 588499, 2011; also: plate controls were buffer without enzyme for full effect and enzyme alone for no effect
# TcdB inh: TcdB glycohydrolase inhibitors, primary screen, biochemical, single point, plate reader; TcdB glycohydrolase enzymatic assay; inhibition, % at 9.99 µM; actives 0.24% (n = 350,000); in the data active = inhibition above about 10%
# Autofluor counter: flagged as autofluorescent in microsphere protease counterscreen; fluorescence intensity (test concentration not listed); actives 3.1% (n = 360,000); AID 624483; compound autofluorescence counterscreen, microsphere flow cytometry; stronger effect = higher value; in the data active = fluorescence intensity above about 16000; inconclusive = no clear call, values can overlap the other calls
# Anthrax LF inh2: Bacillus anthracis LF protease inhibitors, primary screen, biochemical, multiplex microsphere, MLPCN library. multiplex microsphere protease cleavage assay. inhibition, % at 10 µM. actives 0.12% (n = 360,000). AID 588501, 2011; also: plate controls were buffer without enzyme for full effect and enzyme alone for no effect
# BoNT F protease: BoNT/F light chain protease inhibitors, primary screen, biochemical, flow cytometry, MLPCN library; Botulinum neurotoxin type F light chain protease (Clostridium botulinum); Multiplex microsphere protease cleavage assay; inhibition, % at 10 µM; actives 0.22% (n = 360,000); in the data active = inhibition above about 35%, passing the limit was not always enough; inconclusive = no clear call, values can overlap the other calls; also: plate controls were buffer without enzyme for full effect and enzyme alone for no effect
# BoNTA LC inh 1: BoNT/A light chain protease inhibitors, confirmation, biochemical, flow cytometry, cherry pick 1; shares compounds with BoNT F protease; inhibition, % at 10 µM; AID 602139, 2011; actives 3% (n = 720); multiplex microsphere protease assay; in the data active = inhibition above about 32%
# BoNT-F LC CP1: BoNT/F light chain protease inhibitors, confirmation, biochemical, flow cytometry, cherry pick 1; shares compounds with BoNT F protease; multiplex microsphere protease cleavage assay; inhibition, % at 10 µM; 720 tested, under 10 active; AID 602140, 2011; call rule not given here
# Anthrax LF CP1: Bacillus anthracis LF protease inhibitors, confirmation, biochemical, multiplex microsphere, cherry pick 1; shares compounds with BoNT F protease; multiplex microsphere protease cleavage assay; inhibition, % at 10 µM; 720 tested, under 10 active; AID 602142, 2011; call rule not given here
# Starred values were filed as active, the others as inactive; ? = inconclusive; . = not tested or not shown. Rule as the data show it, unless noted: active = inhibition above about 30%; inconclusive = no clear call, values can overlap the other calls; inactive = below that.
SMILES,BoNT-A LC inh2,TcdB inh,Autofluor counter,Anthrax LF inh2,BoNT F protease,BoNTA LC inh 1,BoNT-F LC CP1,Anthrax LF CP1
Cc1nnc(-c2cnn(C)c2N)n1Cc1ccccc1,0,.,3944,0,-12,.,.,.
NS(=O)(=O)c1ccc(CCNC2CC(=O)N(CCc3ccccc3)C2=O)cc1 (stereo unspecified),6,.,7354,52*,158*,1,1,4
COC(=O)C1Cc2c([nH]c3ccccc23)C2(CCN(Cc3ccccc3)CC2)N1 (stereo unspecified),4,0,7106,6,41*,1,1,2
Clc1ccc(OCCSCc2nc3ccccc3[nH]2)cc1,1,.,5083,0,11,.,.,.
C[C@H](CO)N1C[C@H](C)[C@@H](CN(C)C(=O)c2ccccn2)Oc2ncc(C#Cc3ccccn3)cc2C1=O,.,0,.,.,.,.,.,.
CC=Cc1ccc2n(c1=O)C[C@@H]1[C@@H](CO)[C@H](C(=O)NC3CCCC3)N[C@H]21 (mixture of isomers),.,0,.,.,.,.,.,.
Cn1c2ccccc2c(=O)c2c(=O)n(-c3ccccc3)c(-c3ccc(C(C)(C)C)cc3)nc21,4,0,4082,36*,?,-2,0,2
CCS(=O)(=O)N1N=C(c2cccc(NS(C)(=O)=O)c2)CC1c1ccccc1 (stereo unspecified),94*,1,25649*,44*,30,-6,.,-8
COc1ccccc1-c1ccc(Nc2cccc(C(F)(F)F)c2)nn1,1,.,2907,-1,-12,.,.,.
C[C@@H]1CN([C@@H](C)CO)C(=O)c2cc(NC(=O)CCN3CCOCC3)ccc2O[C@H]1CN(C)S(C)(=O)=O,.,2,.,.,.,.,.,.
Cc1c(C(=O)Nc2nccs2)sc2nc(-c3cccs3)cc(C(F)(F)F)c12,39*,.,14857,37*,11,12,-4,6
Cc1nc(Nc2ccncc2)c2oc3ccccc3c2n1,1,0,7268,0,11,.,.,.
CCN1CCc2[nH]c3ccccc3c2C1,5,1,3806,15,54*,-2,-9,-3
CCS(=O)(=O)N1CCC(C(=O)Oc2ccccc2)CC1,1,-1,4002,-2,39*,0,-3,1
C[C@@H]1CN([C@@H](C)CO)S(=O)(=O)c2ccc(C#Cc3cccnc3)cc2O[C@H]1CN(C)C(=O)CN(C)C,.,0,.,.,.,.,.,.
CO[C@@H]1CN(C)C(=O)c2cc(NC(C)=O)ccc2OC[C@H](C)N(CC2CC2)C[C@@H]1C,.,-1,.,.,.,.,.,.
COC(=O)c1c(NC(=O)c2ccccc2[N+](=O)[O-])sc2c1CC(C)(C)NC2(C)C,8,1,6297,34*,70*,0,-2,5
COc1ccc(-n2c(C)nc(N)c2C(=O)c2ccccc2)cc1,-5,1,4994,56*,?,-1,-2,3
COCc1cc(C)nc(Nc2ccccc2OC)c1C#N,-2,2,4062,32*,-18,0,1,-6
C[C@H](CO)N1C[C@H](C)[C@@H](CN(C)Cc2ccc(-c3ccccc3)cc2)Oc2c(cccc2N(C)C)C1=O,.,1,.,.,.,.,.,.
O=C1CC(=O)CC(c2ccccc2)C1,0,1,2171,-2,0,.,.,.
CN(C)S(=O)(=O)c1cc(C(=O)NCCCn2ccc3ccccc32)ccc1Cl,6,.,4171,12,-27,0,-3,2
CC(C)c1ccc(NC(=O)C2CCN(S(C)(=O)=O)CC2)cc1,-3,.,3887,-1,-76,.,.,.
COc1ccc(C(c2nnnn2CS(=O)(=O)c2ccc(C)cc2)N2CCN(Cc3ccccc3)CC2)cc1 (stereo unspecified),-1,.,4894,-1,34,1,-3,-1
CC(C)OC(=O)C(C)Nc1ccc(F)c(Cl)c1 (stereo unspecified),-4,2,3010,-7,40*,-2,-5,-6
SMILES,BoNT-A LC inh2,TcdB inh,Autofluor counter,Anthrax LF inh2,BoNT F protease,BoNTA LC inh 1,BoNT-F LC CP1,Anthrax LF CP1
COCC(=O)Nc1ccc2c(c1)OC[C@@H](C)N(C(=O)COC)C[C@H](C)[C@@H](OC)CN(C)C2=O,.,0,.,.,.,.,.,.
N=c1n(CCO)c2ccccc2n1Cc1ccccc1Cl,1,.,3346,-2,33,-2,0,-1
Cc1ccc(-c2cnco2)cc1,?,1,4486,30*,?,1,-2,6
O=C1CN(Cc2ccccc2)CC(=O)N1,-2,0,3950,-1,46*,-1,-2,0
C[C@@H]1CN([C@H](C)CO)C(=O)c2cc(C#CC3CCCCC3)cnc2O[C@@H]1CN(C)Cc1ccncc1,.,1,.,.,.,.,.,.
COc1cccc(C(=O)Nc2ccc3c(c2)OC[C@@H](C)N(C(=O)C2CCCC2)C[C@H](C)[C@@H](OC)CN(C)C3=O)c1,.,0,.,.,.,.,.,.
O=C1CC(N2CCN(c3ccccn3)CC2)C(=O)N1c1ccc(F)cc1 (stereo unspecified),-1,1,3392,-10,-4,.,.,.
CS(=O)(=O)N(CC(=O)N1CCOCC1)c1ccccc1,-2,0,4311,45*,?,0,-1,3
CCCCn1c(O)c(C(C)=NCCCN(C)C)c(=O)[nH]c1=O,4,1,14900,-2,5,.,.,.
COC(=O)c1sccc1NC(=O)c1ccco1,0,.,4135,-3,36*,-2,-3,-3
C[C@@H]1CN([C@@H](C)CO)C(=O)c2cc(C#CC3CC3)cnc2O[C@@H]1CN(C)C(=O)Nc1ccccc1,.,0,.,.,.,.,.,.
COC(=O)C(Cc1ccccc1)NC(=O)c1cccc(S(=O)(=O)N(C)C)c1 (stereo unspecified),7,1,4261,-2,37*,0,-1,-2
CCNC(=O)[C@H]1[C@H](CO)[C@H]2Cn3c(ccc(-c4ccncc4)c3=O)[C@H]2N1Cc1ccccc1,.,1,.,.,.,.,.,.
Cc1ccc2c(n1)sc1c(-c3ccc(Br)cc3)c(C#N)c(N)nc12,44*,.,?,30,16,11,2,5
COc1cccc(CNC(=O)C(CCSC)NS(=O)(=O)c2ccc3c(c2)oc(=O)n3C)c1 (stereo unspecified),1,.,4362,-3,37*,0,0,-7
C=CCn1c(C(CC)CC)nc2ccccc21,-2,1,4311,-16,36*,0,-2,3

# Source: PubChem (several laboratories)
